Screens from PubChem BioAssay.
Tat export inh – E. coli Tat transport inhibition; E. coli MC4100 TorA-mCherry Tat export, fluorescence; inhibition, % at 10 µM; 340,000 compounds, 0.036% hits; AID 488895;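 active = mean replicate inhibition at least 50% and at least half of replicates individually reaching 50%; inconclusive = only one of the two criteria met; inactive = neither criterion met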;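 note: exported cargo escapes ClpAP degradation while cytoplasmic cargo is degraded and loses fluorescence; 0% = median of neutral control wells and 100% = median of NaSCN control wells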
phage Ecoli inh – E. coli growth loss with phage present. growth absorbance. inhibition, % at 11.9 µM. 360,000 compounds, 0.26% hits; in the data active = inhibition above about 11%
E coli growth-1 – counter-screen for AddAB inhibitors: E. coli growth inhibition; 330,000 compounds, 0.27% hits; E. coli V3065 growth, OD600 absorbance, 18 h; inhibition, % at 11.9 µM;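 active = inhibition above the campaign's mean inhibition across all tested compounds plus 3 SD, cut at about 9.9% in these data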;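 note: uninfected addAB+ strain grown without phage in ampicillin broth; 0% = DMSO wells and 100% = ciprofloxacin 0.95 µg/ml wells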
AddAB inh – less growth of phage-infected E. coli with AddAB; AID 435030; inhibition, % at 11.9 µM; 330,000 compounds, 0.29% hits; E. coli expressing H. pylori AddAB, absorbance growth; in the data active = inhibition above about 12%;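 note: 0% = vehicle wells of infected cells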
E coli growth-2 – blocks Escherichia coli growth | OD600, 23 h; hits give low values | OD600 absorbance (concentration not given with the values) | 330,000 compounds, 0.21% hits | AID 1053175;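 active = OD600 absorbance below the run mean of sample wells minus 3.6 SD, in any replicate, cut at about 0.56 in these data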
AddAB confirm – confirmation screen: growth loss of phage-infected E. coli expressing H. pylori AddAB; shares compounds with AddAB inh; E. coli V3065 expressing H. pylori AddAB, T4 phage, OD; T4 phage with gene 2 nonsense mutations; inhibition, % at 11.9 µM; 880 compounds, 64% hits; AID 488942;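 active = mean inhibition above a set limit taken from the earlier primary screen, cut at about 13% in these data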;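 note: higher means less bacterial growth since AddAB block lets phage replicate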
RecBCD counter – counter-screen: growth loss of RecBCD+ E. coli with mutant T4 phage; AID 488955; shares compounds with AddAB inh; inhibition, % at 11.9 µM; E. coli V66 + mutant T4 phage, OD growth; 880 compounds, 73% hits;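 active = mean inhibition above the mean of solvent-only control wells plus 3 SD, cut at about 4% in these data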;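 note: optical density read after an 18 h incubation at 37 °C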
Bact viability – reduces bacterial viability, AddAB inhibitor counter-screen. 880 compounds, 35% hits. absorbance (AddAB counterscreen). inhibition, % at 11.9 µM. shares compounds with AddAB inh; in the data active = inhibition above about 25%
Starred values were filed as active, the others as inactive; ? = inconclusive; / = no result shown. Hits are enriched below; roughly 0.5% of the tested compounds scored in any of these assays.

SMILES	Tat export inh	phage Ecoli inh	E coli growth-1	AddAB inh	E coli growth-2	AddAB confirm	RecBCD counter	Bact viability
Cc1cc(SCC(=O)N/N=C/c2ccc(O)c(O)c2O)c(C)cc1Br	3.0	16.7*	17.8*	16.1*	/	11.5	10.3*	0.7
Cc1noc(C)c1NC(=O)N(C)CC1Oc2ccc(NC(=O)CCN3CCOCC3)cc2C(=O)N(C(C)CO)CC1C (stereo not drawn)	/	/	/	/	0.674	/	/	/
COc1ccc(C(=O)NN=Cc2ccccn2)cc1OC	/	/	/	/	0.706	/	/	/
CCn1cc(C(=O)NCc2ccco2)c(=O)c2cc(F)c(N3CCN(C(=O)c4ccco4)CC3)cc21	1.2	4.2	50.0*	48.8*	0.445*	102.2*	4.0*	75.5*
COc1cnc(-c2ccccn2)nc1Sc1ccccc1	-3.0	3.9	0.0	14.2*	0.688	3.2	1.8	-2.1
CCOc1ccc(C(=O)Nc2ccc(N3CCN(C)CC3)cc2)cc1	-1.8	4.6	0.0	3.5	0.624	/	/	/
Nc1nonc1-n1nnc(C(=O)NN=Cc2ccc(Cl)cc2Cl)c1CN1CCCC1	/	/	/	/	0.674	/	/	/
CC(=O)NC(c1ccco1)c1cc(F)c2cccnc2c1O (stereo not drawn)	-2.0	1.2	0.8	-2.0	0.685	/	/	/
COc1ccccc1CN1C(CC(=O)O)c2ccccc2S1(=O)=O (stereo not drawn)	/	/	/	/	0.703	/	/	/
Cc1cc(Cl)ccc1NC(=S)NCc1ccccc1Cl	4.2	0.6	5.8	15.7*	0.645	15.0*	14.8*	13.6
CCCCCCn1ccc(=N)cc1	3.5	1.4	-0.5	3.7	0.771	/	/	/
O=C(NNC(=O)c1cc2ccccc2o1)c1ccncc1	4.9	4.2	-0.5	-1.8	0.644	/	/	/
CCOC(=O)c1ccccc1NC(=O)CSc1ccc(-c2ccccn2)nn1	11.6	8.6	12.8*	13.0*	0.696	6.2	7.8*	6.5
Cc1ccc(C(=O)NNC(=S)NC(=O)c2ccco2)cc1	-10.9	4.9	8.6	12.7*	0.467*	7.0	10.4*	2.9
CCC(=O)NC(c1ccccc1OC)c1ccc2cccnc2c1O (stereo not drawn)	-8.2	/	24.4*	28.5*	0.66	17.8*	22.7*	15.1
NNC(=O)c1cccc(Cn2cc(Br)c([N+](=O)[O-])n2)c1	-3.5	9.2	23.9*	27.2*	0.637	97.1*	11.7*	67.0*
CCn1cc(C(=O)O)c(=O)c2cnc(N3CCN(C(=S)Nc4ccccc4C(F)(F)F)CC3)nc21	3.3	5.9	94.5*	98.0*	0.536	48.7*	2.1	23.1
CC(=NNC(=O)C1CC1)c1ccc(N2CCOCC2)cc1	/	/	/	/	0.707	/	/	/
Cc1ccc(S(=O)(=O)N2CCC(C(=O)OCc3ccccc3)CC2)cc1C	10.1	-0.7	8.0	21.5*	0.63	-4.9	-0.6	-3.5
CCn1cc(C(=O)O)c(=O)c2cc(F)c(N3CCNCC3)cc21	94.1*	/	99.5*	99.3*	/	103.1*	102.2*	103.4*
O=C(NCCC1=CCCCC1)C1CCN(C(=O)Cc2ccccc2)CC1	-10.6	-0.1	98.2*	97.5*	0.717	-1.1	1.0	0.1
O=C(O)CCCCCn1c(SCC(=O)c2ccc(O)c(O)c2)nc2ccsc2c1=O	-18.8	-2.2	-2.4	1.4	0.668	/	/	/
COc1cccc(/C=N/NC(=O)c2[nH]c(C)c(C(=O)N/N=C/c3cccc(OC)c3O)c2C)c1O	11.1	22.2*	27.7*	27.8*	/	18.1*	21.3*	13.0
NC(=O)NOCc1ccccc1	9.9	4.4	4.7	97.7*	0.702	-1.6	0.6	-4.0
Cc1ccc2nc(-c3ccc(O)cc3)c(Nc3ccc4c(c3)OCCO4)n2c1	-1.1	1.6	14.1*	16.6*	0.712	-2.1	-0.8	-3.5
SMILES	Tat export inh	phage Ecoli inh	E coli growth-1	AddAB inh	E coli growth-2	AddAB confirm	RecBCD counter	Bact viability
CC(=NNC(=O)c1cccnc1)c1ccccc1	/	/	/	/	0.688	/	/	/
CCn1cc(C(=O)O)c(=O)c2cc(F)c(N3CCN(C(=S)NC(=O)c4ccccc4Cl)CC3)cc21	-1.4	9.6	84.1*	98.0*	0.075*	101.8*	100.0*	101.8*
O=C(NCc1cccnc1)c1ccc([N+](=O)[O-])o1	-7.3	16.7*	13.3*	17.1*	0.501*	71.5*	7.9*	17.9
CCOc1ccc2oc(C(=O)O)c(C)c2c1	-7.6	2.3	1.6	1.5	0.712	/	/	/
CCOC(=O)c1cn(CC)c2cc(N3CCSCC3)c(F)cc2c1=O	37.9	7.2	82.7*	75.2*	0.465*	97.0*	0.8	10.8
Cc1ccccc1OCC(=O)NN=Cc1ccc(N2CCOCC2)o1	/	/	/	/	0.679	/	/	/
O=C(O)c1ccc(N/N=C/C=C/c2ccc([N+](=O)[O-])o2)cc1	0.7	8.1	8.5	14.0*	/	30.9*	3.6	8.8
Cc1ccc(S(=O)(=O)NCc2ccc3[nH]c(C)cc3c2)cc1	1.8	1.8	3.1	1.0	0.66	/	/	/
S=C(Nc1ccc(Oc2ccc(NC(=S)NC3CCCCC3)cc2)cc1)NC1CCCCC1	1.5	-0.2	5.0	4.3	0.684	/	/	/
CC(=O)NC(c1cccc([N+](=O)[O-])c1)c1ccc2cccnc2c1O (stereo not drawn)	-5.4	10.7	/	/	/	/	/	/
Cc1ccc(S(=O)(=O)CCC(=O)Nc2ccc(S(=O)(=O)N(C)C)cc2)cc1	/	/	95.6*	96.7*	0.64	-4.8	0.5	-2.2
Cc1ccc(C(c2cc(Cl)c3cccnc3c2O)N2CCN(C)CC2)cc1 (stereo not drawn)	-1.6	/	20.4*	19.3*	/	8.7	9.4*	1.9
COc1cc2c(c(OC)c1OC)-c1c(cc3c(c1OC)OCO3)CC(C)[C@@](C)(O)C2 (stereo partly drawn)	/	/	/	/	0.674	/	/	/
S=C(NCc1ccc(Cl)cc1Cl)Nc1ccccc1	6.6	5.0	2.4	7.3	0.614	/	/	/
Fc1cccc(NC(=S)NCc2ccccc2Cl)c1	-3.6	9.4	10.7*	19.0*	0.621	32.6*	25.8*	33.5*
CC(Cc1ccccc1)=NNC(=O)c1cccnc1	/	/	/	/	0.657	/	/	/
